Assay results: PubChem BioAssay (NCI)
The panel holds about 83,000 compounds, 20% with a hit somewhere; the sample as a whole holds those more often.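 Cells were grown in 96-well plates and exposed to the test compound at a single concentration for 48 hours; results are reported as percent growth, with values below 10 considered active.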 Activity calls are given as the source filed them.

Experiments:
Experiment in all cases: NCI-60 one-dose screen, 48 h (100 = growth as untreated, 0 = no growth, -100 = all killed)
Settings in all cases: 10 µM unless noted
T-47D breast = system: T-47D breast
BT-549 breast = system: BT-549 breast
MDA-MB-435 melanoma = system: MDA-MB-435 melanoma
SW-620 colon = system: SW-620 colon
MCF7 breast = system: MCF7 breast
HCT-116 colon = system: HCT-116 colon
HCC-2998 colon = system: HCC-2998 colon
KM12 colon = system: KM12 colon

Measured: growth

Cc1cc([N+](=O)[O-])ccc1NC(=O)c1ccc2c(c1)nc(-c1ccccc1)n2C1CCCCC1
inactive: T-47D breast 59.8% | BT-549 breast 77.1% | MDA-MB-435 melanoma 92.2% | SW-620 colon 97.6% | MCF7 breast 77% | HCT-116 colon 65.7% | HCC-2998 colon 88.3% | KM12 colon 69.3%

CN(CCNc1ccc(C(=N)N)cc1)c1ccc(C(=N)N)cc1
inactive: T-47D breast 126% | BT-549 breast 102% | MDA-MB-435 melanoma 92.6% | SW-620 colon 98.6% | MCF7 breast 116% | HCT-116 colon 101% | HCC-2998 colon 99.6% | KM12 colon 86.2%

C#C[C@]1(O)CC[C@H]2[C@@H]3CC=C4c5sc(-c6cccc(C)c6)nc5CC[C@]4(C)[C@H]3CC[C@@]21C
inactive: T-47D breast 78.6% | BT-549 breast 71.5% | MDA-MB-435 melanoma 82.8% | SW-620 colon 84.8% | MCF7 breast 34.9% | HCT-116 colon 68.2% | HCC-2998 colon 72.5% | KM12 colon 54.3%

COC(=O)[C@H]1Cc2c([nH]c3ccccc23)[C@H](c2ccc3c(c2)OCO3)N1
inactive: T-47D breast 91.8% | BT-549 breast 99.5% | MDA-MB-435 melanoma 101% | SW-620 colon 102% | MCF7 breast 93.3% | HCT-116 colon 97.6% | HCC-2998 colon 97.6% | KM12 colon 99.3%

C/C(=C(\c1ccc(OCCCN(C)C)cc1)c1ccc(OC(=O)Cc2ccccc2)cc1)c1ccc(Cl)cc1
inactive: T-47D breast 51.2% | BT-549 breast 83.9% | MDA-MB-435 melanoma 57.7% | SW-620 colon 84.6% | MCF7 breast 23.5% | HCT-116 colon 58.3% | HCC-2998 colon 73.6% | KM12 colon 67.4%

CC1=NN(c2cccc(Cl)c2)C(=O)/C1=C\C=C\c1ccccc1
inactive: T-47D breast 36.7% | BT-549 breast 78.4% | MDA-MB-435 melanoma 13.6% | MCF7 breast 10.9% | HCC-2998 colon 30.9% | KM12 colon 16.1%
active: SW-620 colon 1.26% | HCT-116 colon -89.2%

O=C1/C(=C/c2ccc(-c3ccc(Cl)cc3)o2)SC(=S)N1CCc1ccc(O)cc1
inactive: T-47D breast 43.9% | BT-549 breast 64.6% | MDA-MB-435 melanoma 19.7% | SW-620 colon 26.6% | MCF7 breast 77.9% | HCT-116 colon 48.8% | HCC-2998 colon 89.6% | KM12 colon 22.9%

C#CCOc1cccc(Nc2ncnc3c(NC(=O)CCl)cccc23)c1
inactive: BT-549 breast 23% | MDA-MB-435 melanoma 26.4% | MCF7 breast 10.9% | HCC-2998 colon 91.8% | KM12 colon 28.6%
active: T-47D breast -31.4% | SW-620 colon 1.15% | HCT-116 colon 2.88%

CCn1c2ccccc2c2cc(C(O)c3cccc4ncccc34)ccc21 (stereo not drawn)
active: BT-549 breast -8.94% | MDA-MB-435 melanoma 0.201% | HCT-116 colon 0.739% | HCC-2998 colon -32.5% | KM12 colon 8.55%
inactive: T-47D breast 59% | SW-620 colon 26.8% | MCF7 breast 15.5%

COc1cc(C(=O)n2nc(NCCCc3ccccc3)c3cc(N)ccc32)cc(OC)c1OC
inactive: T-47D breast 66% | BT-549 breast 97.1% | MDA-MB-435 melanoma 99% | SW-620 colon 112% | MCF7 breast 89.3% | HCT-116 colon 90.1% | HCC-2998 colon 105% | KM12 colon 88.5%

O=c1c(/C=C/c2c(O)ccc3ccccc23)nnc2sc(-c3cccc([N+](=O)[O-])c3)nn12
inactive: T-47D breast 33.6% | BT-549 breast 65.1% | MDA-MB-435 melanoma 47.5% | SW-620 colon 32.5% | MCF7 breast 27.4% | HCT-116 colon 10.5% | HCC-2998 colon 60.9% | KM12 colon 37.2%

CN1CCN(Cc2ccc(NC(=O)c3cncc(C#Cc4cnc(N)c5ccc(C#N)cc45)c3)cc2C(F)(F)F)CC1
inactive: T-47D breast 10.4% | BT-549 breast 37.3% | HCC-2998 colon 32.6%
active: MDA-MB-435 melanoma -74.3% | SW-620 colon -41.3% | MCF7 breast -60.8% | HCT-116 colon -65.7% | KM12 colon -85.1%

O=C(Nc1cccc(Cl)c1)Oc1c(Cl)c(Cl)c(Cl)c(Cl)c1Cl
inactive: T-47D breast 80.1% | BT-549 breast 88.5% | MDA-MB-435 melanoma 98.7% | SW-620 colon 100% | MCF7 breast 84.9% | HCT-116 colon 95.7% | HCC-2998 colon 119% | KM12 colon 102%

c1ccc2cc(Cn3cc[n+](Cc4ccc5ccccc5c4)c3)ccc2c1
active: T-47D breast -5.37% | BT-549 breast 2.35% | MDA-MB-435 melanoma 7.71% | KM12 colon -1.63%
inactive: SW-620 colon 58% | MCF7 breast 37.2% | HCT-116 colon 41% | HCC-2998 colon 26.5%

CO[C@H]1/C=C/O[C@@]2(C)Oc3c(C)c(O)c4c(O)c(c5c(nc6cc(C)ccn65)c4c3C2=O)NC(=O)/C(C)=C\C=C\[C@H](C)[C@H](O)[C@@H](C)C(O)[C@@H](C)[C@H](OC(C)=O)[C@@H]1C (stereo partly drawn)
active: T-47D breast -5.36%
inactive: BT-549 breast 97.4% | MDA-MB-435 melanoma 104% | SW-620 colon 114% | MCF7 breast 103% | HCT-116 colon 94.9% | HCC-2998 colon 106% | KM12 colon 108%

O=C(Nc1ncc(Cc2ccccc2)s1)c1cc(-c2ccccc2)nc2ccccc12
inactive: T-47D breast 91.7% | BT-549 breast 99.3% | MDA-MB-435 melanoma 104% | SW-620 colon 96.2% | MCF7 breast 91.1% | HCT-116 colon 95.3% | HCC-2998 colon 99.2% | KM12 colon 105%

COc1cccc(/C=C2\CCc3ccccc3C2=O)c1
inactive: T-47D breast 75.3% | BT-549 breast 86.4% | MDA-MB-435 melanoma 58.2% | SW-620 colon 52.1% | MCF7 breast 27.5% | HCT-116 colon 53.4% | HCC-2998 colon 94.7% | KM12 colon 64%

C#CCOC(=O)C(N)CSSCC(N)C(=O)O (stereo not drawn)
inactive: T-47D breast 100% | BT-549 breast 104% | MDA-MB-435 melanoma 89.1% | SW-620 colon 85% | MCF7 breast 99.5% | HCT-116 colon 91.8% | HCC-2998 colon 101% | KM12 colon 108%

COc1ccc(C(=O)C2OC3=C(C(=O)CC(C)(C)C3)C2c2cccc(Oc3ccccc3)c2)cc1 (stereo not drawn)
inactive: T-47D breast 76% | BT-549 breast 92.1% | MDA-MB-435 melanoma 90.8% | SW-620 colon 93.6% | MCF7 breast 89.3% | HCT-116 colon 84.6% | HCC-2998 colon 113% | KM12 colon 94.6%

COc1cccc(C2C(C#N)=C(N)Oc3c2ccc2ccccc32)c1 (stereo not drawn)
active: MDA-MB-435 melanoma 6.77% | HCT-116 colon 5.1%
inactive: T-47D breast 69.5% | BT-549 breast 28.3% | SW-620 colon 30.3% | MCF7 breast 10.8% | HCC-2998 colon 23.6% | KM12 colon 11.9%

C=C(CNCCc1ccc(O)cc1)[C@@H]1CC[C@]2(CO)CC[C@]3(C)[C@H](CC[C@@H]4[C@@]5(C)CCC(N)C(C)(C)[C@@H]5CC[C@]43C)[C@@H]12 (stereo partly drawn)
active: T-47D breast -65.7% | MDA-MB-435 melanoma -90.5% | SW-620 colon -81.6% | MCF7 breast -72.3% | HCT-116 colon -65.9% | HCC-2998 colon -89.5% | KM12 colon -60.6%
inactive: BT-549 breast 59.7%

COc1ccc2c(c1)C(c1c[nH]c3ccccc13)(c1c[nH]c3ccccc13)CCO2
inactive: BT-549 breast 55.6% | MDA-MB-435 melanoma 49.9% | SW-620 colon 61.9% | MCF7 breast 30.7% | HCT-116 colon 18.8% | HCC-2998 colon 72.4% | KM12 colon 46.2%
active: T-47D breast -6.36%

C=C(C)[C@@H]1CC[C@]2(COC(=O)c3cccnc3)CC[C@]3(C)[C@H](CC[C@@H]4[C@@]5(C)CCCN(C(=O)c6cccnc6)C(C)(C)[C@@H]5CC[C@]43C)[C@@H]12
inactive: T-47D breast 31.3% | BT-549 breast 51.9% | MDA-MB-435 melanoma 38.3% | SW-620 colon 32.2% | MCF7 breast 25.6% | HCT-116 colon 28.1% | HCC-2998 colon 50.1% | KM12 colon 31.2%

O=c1cc(-c2nccc3c2[nH]c2ccccc23)c2cc(Cl)ccc2o1
active: MDA-MB-435 melanoma 1.21% | HCT-116 colon 8.73%
inactive: T-47D breast 59.4% | BT-549 breast 36.1% | SW-620 colon 34.3% | MCF7 breast 27.2% | HCC-2998 colon 74.2% | KM12 colon 29%

CCOC(=O)c1c(NC(=S)Nc2ccc([N+](=O)[O-])cc2)sc2c1CCCCC2
inactive: T-47D breast 58.9% | BT-549 breast 86.3% | MDA-MB-435 melanoma 88.2% | SW-620 colon 98.8% | MCF7 breast 70.1% | HCT-116 colon 70.5% | HCC-2998 colon 96.8% | KM12 colon 72.2%

O=C(Nc1ncc(Cc2ccc(Cl)cc2)s1)c1ccc2c(c1)OCCO2
inactive: T-47D breast 46.1% | BT-549 breast 38.1% | SW-620 colon 35.4% | MCF7 breast 10.2% | HCC-2998 colon 23.2% | KM12 colon 12.7%
active: MDA-MB-435 melanoma 5.85% | HCT-116 colon 9.61%

COc1ccc(C(=O)/C=C/c2ccc(Cl)cc2)cc1S(N)(=O)=O
active: HCT-116 colon -78.3%
inactive: T-47D breast 69.9% | BT-549 breast 12.2% | MDA-MB-435 melanoma 86.2% | SW-620 colon 13.2% | MCF7 breast 18% | HCC-2998 colon 100% | KM12 colon 28.2%

CC(C)(C)n1cc(-c2ccnc(NCCNS(=O)(=O)c3ccc(C(F)(F)F)cc3)c2)c(-c2ccccc2)n1
inactive: T-47D breast 62.5% | BT-549 breast 93.7% | MDA-MB-435 melanoma 100% | SW-620 colon 99.2% | MCF7 breast 63% | HCT-116 colon 58.9% | HCC-2998 colon 111% | KM12 colon 96.7%

O=C(/C=C/c1ccc(Cl)cc1)c1ccc(-n2cc(CN3CCN(c4cc5c(cc4F)c(=O)c(C(=O)O)cn5C4CC4)CC3)nn2)cc1
active: HCT-116 colon 2.68%
inactive: T-47D breast 93.4% | BT-549 breast 90% | MDA-MB-435 melanoma 82.2% | SW-620 colon 81.7% | MCF7 breast 51.2% | HCC-2998 colon 90.7% | KM12 colon 86.4%

COc1ccccc1NC(=O)n1c(=O)cc(C)c2ccc(O)cc21
inactive: T-47D breast 99.8% | BT-549 breast 107% | MDA-MB-435 melanoma 105% | SW-620 colon 109% | MCF7 breast 101% | HCT-116 colon 107% | HCC-2998 colon 95.9% | KM12 colon 101%

OC1CSSC1Cn1cnc2c(Nc3ccc(F)c(Cl)c3)ncnc21 (stereo not drawn)
inactive: T-47D breast 61.4% | BT-549 breast 119% | MDA-MB-435 melanoma 63.8% | SW-620 colon 104% | MCF7 breast 45.7% | HCT-116 colon 74.7% | HCC-2998 colon 96.4% | KM12 colon 73.2%
